# Shown are actives, neighbours in structure and some others; about 3.4% of the full set was active somewhere.
# GPR151 activ – human GPR151 activation; PathHunter beta-arrestin GPR151 cells, luminescence; activation, % at 11.2 µM; 650,000 tested, 1% active; AID 1508602; in the data active = activation above about 4.9%;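 note: 0% = median of compound wells and 100% = cells with positive control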
# FBW7 act – activators of human E3 ligase FBW7; Q969H0; AlphaScreen FBW7–phospho-cyclin E peptide binding, activator screen; normalized activity (activation), % at 26.1 µM; 650,000 tested, 0.13% active; AID 1259310; in the data active = normalized activity above about 1.9%;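 note: purified mutant Fbw7 with reduced substrate affinity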
# MITF primary – inhibitors of human MITF. O75030. AlphaScreen MITF homodimerization, bead proximity signal. inhibition, % at 2.6 µM. 650,000 tested, 0.91% active. AID 1259374; in the data active = inhibition above about 50%;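 note: 0% = vehicle wells with protein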
# TEAD-YAP block – TEAD-YAP interaction inhibition; 640,000 tested, 1.4% active; inhibition, % at 9.12 µM; HEK-TIYL cells, TEAD-Gal4/YAP UAS-luciferase luminescence; in the data active = inhibition above about 32%;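 note: 0% = median of test compound wells and 100% = reference inhibitor wells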
# GPR151 conf act – confirmation of human GPR151 activators; GPR151 PathHunter beta-arrestin cells, luminescence, 90 min; % of EA-reagent control over plate median; activation, % at 11.2 µM; 6,700 tested, under 10 active; shares compounds with GPR151 activ;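 active = mean percent activation across replicates above the confirmation screen cutoff of 4.91%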
# GPR119 counter – counter-screen for GPR151 activators: effect on human GPR119; GPR119 PathHunter beta-arrestin cells, luminescence, 90 min; 0 = compound-well median, 100 = enzyme-acceptor control; activation, % at 11.2 µM; 6,700 tested, 0.3% active; shares compounds with GPR151 activ;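 active = mean percent activation in the counterscreen above 29.09%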;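 note: counterscreen on off-target GPR119 to flag nonselective hits from the GPR151 activator screen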
# Target sequence (Q8TDV5 whole entry, looked up): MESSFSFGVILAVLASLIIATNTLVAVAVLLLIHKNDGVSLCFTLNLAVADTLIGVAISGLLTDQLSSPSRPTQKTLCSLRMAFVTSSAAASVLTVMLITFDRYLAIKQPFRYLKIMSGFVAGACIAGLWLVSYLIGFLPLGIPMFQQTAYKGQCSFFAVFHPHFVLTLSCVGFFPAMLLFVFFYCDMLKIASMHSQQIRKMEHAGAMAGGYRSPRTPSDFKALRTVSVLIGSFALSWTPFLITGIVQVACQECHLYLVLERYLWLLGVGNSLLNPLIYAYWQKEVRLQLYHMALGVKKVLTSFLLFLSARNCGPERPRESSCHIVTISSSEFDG
# An asterisk follows results filed as active; / = no result given.
SMILES,GPR151 activ,FBW7 act,MITF primary,TEAD-YAP block,GPR151 conf act,GPR119 counter
Nc1c(Cl)cc(-n2c(-c3ccccc3)n[nH]c2=S)cc1Cl,5.5*,0,-1,5,0,-3
O=C(Cn1c(=O)[nH]c2ccsc2c1=O)NC1CCCCC1,5.3*,1,7,-5,0,2
CCCNc1nc(Nc2ccncn2)nc2c1ncn2C1CCCCC1,4.9*,0,10,-48,0,13
COc1ccc(CCC(C)NCCCn2ccnc2)cc1 (centres undefined),-1,0,43,4,/,/
CC(=O)OC1C2CC(C1I)C(C(F)(F)F)(C(F)(F)F)N2 (centres undefined),0,0,10,1,/,/
COc1ccc(-c2cc(C)cc3c2OC(CNC(=O)CC(C)C)C3)nn1 (centres undefined),0,0,11,-1,/,/
Cc1ccc(NC(=O)CCc2nnc3ccc(NCc4ccco4)nn23)cc1C,0,1,7,-7,/,/
CCCCCn1c(SCc2cccc([N+](=O)[O-])c2)nc2cc(C(=O)N3CCCC3)ccc2c1=O,1,0,-9,6,/,/
O=C1NC(c2ccccc2)=N/C1=C/c1ccccc1,-1,0,-6,-12,/,/
O=C1CCCc2nc(N3CCN(Cc4ccccc4)CC3)ncc21,6.9*,0,14,-6,0,8
O=C(Nc1nnc(-c2ccccc2Cl)o1)c1ccc(F)cc1,0,1,3,-3,/,/
Nc1cc(S(=O)(=O)Nc2ccc(I)cc2)ccc1Cl,1,0,1,6,/,/
CCNc1ncc(C)c(NCc2cccc(C(F)(F)F)c2)n1,3,0,-5,23,/,/
Clc1ccc(Cn2ncc3c(N4CCCC4)ncnc32)cc1,8.4*,1,9,-3,0,6
Clc1ccc(-c2cnc3ccc(NCCc4ccccn4)nn23)cc1,1,1,18,29,/,/
NC(=O)c1ccccc1NC(=O)CCn1c(=O)oc2ccccc21,5.0*,0,4,4,0,7
CCOC(CNC(=O)c1ccc2cc[nH]c2c1)(OCC)c1ccncc1,7.3*,0,5,-6,-1,-2
COc1cccc(-c2nnc3n2N=C(c2ccc(Br)cc2)CS3)c1,1,0,0,0,/,/
Cc1cc(C(C)(C)C)ccc1OCCCn1ccnc1,1,0,19,4,/,/
CC[C@@H](C(=O)[C@@H](C)[C@@H](O)[C@H](C)CCc1ccc(C)c(O)c1C(=O)O)[C@H]1O[C@](CC)([C@H]2CC[C@](O)(CC)[C@H](C)O2)C[C@@H]1C,21*,0,-4,31,-1,-11
Cc1ccc(NC(=O)C2CCCN2Sc2ccccc2[N+](=O)[O-])c(C)c1 (centres undefined),6.0*,0,14,5,1,9
Cc1ccc(C(=O)N/C(=C/c2ccc(-c3ccc(Cl)cc3)o2)C(=O)NCc2ccccc2)cc1,-1,0,3,-5,/,/
CC(C)CCNC(=O)c1cccn2c(=O)c3cc4ccccc4cc3nc12,0,0,-4,-29,/,/
Cc1c(Cl)cccc1NC(=O)CSc1ncnc2c1sc1ccccc12,12*,0,5,16,-1,3
O=c1[nH]cnc2nc(N/N=C/c3ccc(Br)cc3)[nH]c12,0,0,-3,6,/,/
SMILES,GPR151 activ,FBW7 act,MITF primary,TEAD-YAP block,GPR151 conf act,GPR119 counter
COc1cccc(/C=N/NC(=O)C(C)Nc2ccc(C)cc2)c1O (centres undefined),12*,0,9,17,1,1
COC(=O)C(NC(=O)c1ccccc1)c1ccccc1 (centres undefined),-1,0,4,6,/,/
COc1ccc(S(=O)(=O)NCCSC(C)(C)C)c(Cl)c1Cl,8.6*,0,8,-3,2,8
CC(=O)Nc1ccc(N(C)S(C)(=O)=O)cc1,9.3*,0,-6,-2,0,-6
CC(=O)N1C(=O)/C(=C2\SC(=O)NC2=O)c2ccccc21,1,0,2,-11,/,/
COC(=O)C(=Cc1cc(OC)c(O)c([N+](=O)[O-])c1)C(=O)OC,5.7*,0,21,4,0,8
